# Assay results: the OligoGym collection
# Target: KBTBD12
# Test: pooled miR-30 sensor sort-seq; sequence = guide strand
# Details: shRNA
# Further: reference of the scale not given here.
row,Sequence,sensor-assay potency score (higher = more potent)
1,TAAATCTTCAGCTCCAATCTGC,0.302
2,TTCATCAGGAAGATCCATCTGA,0.942
3,TTGTCTTGACCTACACAGCCAA,-0.566

# Target: KCNAB2
# Test: as above
# Details: shRNA
row,Sequence,sensor-assay potency score (higher = more potent)
1,TATCTTGTGGAACAGCTCCGGC,-1.17
2,CAAAATACTATCAATCTCGTGG,-0.486
3,TAGACTTCTGCTGTATCGAAGA,-0.756
4,TTCTGCTGTATCGAAGAGGTTG,-0.594
5,TTTCTCACGCTGGAACATGTGG,-0.804
6,AATACTATCAATCTCGTGGATA,-1.21
7,TTCGATTATGTGCTTCCTGGAC,-0.692
8,TTGGTGGTGATGACGAGGCTGG,-0.706
9,TTTCAGACCTTCGATTATGTGC,-0.469
10,TTCCTGTAGATCATCCCGGGGG,-0.0548
11,ATGATCTCCATGGAGCTCCAGC,-1.53
12,TGACAGTTTCGGAAGGACCTGT,0.657

# Target: KCNB1
# Test: as above
# Details: shRNA
row,Sequence,sensor-assay potency score (higher = more potent)
1,TTAGTTTTCATGGAACTCTTGG,0.191
2,TAGAAGTTGAGGATGGAGGTGA,0.819
3,TACATGTCTTCCAACTGCTGAA,-0.486
4,TACTCGTTGTCGTCGAGGCTGT,-0.424
5,TTTGAACTTGGTGTCGTCCTCA,0.816
6,TAGATCTCGTCGATGCCCCAGT,-0.693
7,TTCATCTGCTCTTTCTTCTGGT,0.512
8,TTTTCTCCGATCTTGTCCCCGT,-0.234
9,TTTCTCAACCACAATGTCCATC,-0.571
10,TTGAACTTGGTGTCGTCCTCAT,0.219
11,TACTTTGTCTTTCTTACCCATA,-1.04

# Target: KCNC1
# Test: as above
# Details: shRNA
row,Sequence,sensor-assay potency score (higher = more potent)
1,TTCTTTGGTAGTTTCTGCTTAG,-0.569
2,AATTTCTAAAATTTCTTCCTGG,0.198
3,TTGATGAACTCTACCTTGTTGG,0.0525
4,TTTTCTTTGGTAGTTTCTGCTT,-0.644
5,TTTCTTTGGTAGTTTCTGCTTA,0.312
6,TTCAGTTTGGAATCTGCTCTGT,0.183
7,TTGCGTGCCATTGCGAACGTTC,-0.65
8,ATGAACTCTACCTTGTTGGGGC,0.181
9,TTCTTGATGAACTCTACCTTGT,-0.835
10,TAAGGAGTAATACATCCCGAAA,-1.65
11,TAGTAGTTCAGGATGTGCGCGA,0.436
12,TACTTAGCAATGACAGGGCTTT,-0.252
